# Data taken from PubChem BioAssay (EPA / NIEHS).
# Inconclusive results are not listed. Active and inactive are the calls of the source. Rule for the calls: active = hit-call score of the fitted dose curve at least 0.9, where 1 is the maximum; inconclusive = response in the unintended direction; inactive = score below 0.9.
# Read-out: Broad substrate specificity ATP-binding cassette transporter ABCG2 (Homo sapiens) (UniProt Q9UNQ0)
# Experiment: CLD_ABCG2_48hr: CellzDirect (CLD) Gene Expression Assay for ABC Transporter (ABCG2) at 48 hours (AID 2283704);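 for AC50: potency for induction of ABCG2 mRNA above the DMSO baseline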
# Experimental: CLD_48hr is a cell-based, multiplexed-readout assay that uses hepatocyte, a human liver primary cell, with measurements taken at 48 hours after chemical dosing in a 96-well plate.CLD_ABCG2_48hr is one of 16 assay component(s) measured or calculated from the CLD_48hr assay. It is designed to make measurements of mRNA induction, a form of inducible reporter, as detected with chemiluminescence signals by Quantitative Nuclease Protection Assay (qNPA) technology.Data from the assay component CLD_ABCG2_48hr was analyzed at the endpoint, CLD_ABCG2_48hr, in the positive analysis fitting direction relative to DMSO as the negative control and baseline of activity. Using a type of inducible reporter, gain-of-signal activity can be used to understand changes in the reporter gene as they relate to the gene ABCG2. Furthermore, this assay endpoint can be referred to as a primary readout. To generalize the intended target to other relatable targets, this assay endpoint is annotated to the transporter intended target family, where subfamily is ABC transporter.
# Human hepatocyte cultures were treated daily for two consecutive days with fresh dosing solutions containing appropriate concentrations of the 320 ToxCast chemicals (chemical identities were blinded to CellzDirect and other ToxCast collaborators), vehicle control (0.2% DMSO), and positive control inducers as summarized in Table 1. Due to the large number of treatment groups and chemicals examined, the ToxCast chemicals were divided into two groups (spanning two independent cultures of hepatocytes from separate donor preparations (Hu778: ToxCast plates 1 and 2; Hu776: ToxCast plates 3 and 4). Each preparation of human hepatocyte cultures was treated with respective vehicle control, medium only control, set of six positive controls/reference chemicals for the five hepatic receptor pathways, and a subset of eight of the ToxCast chemicals (indoxacarb, pyrithiobac-sodium, norflurazon, cyhalofop-butyl, methomyl, thiram, acetochlor, and propiconazole). These replicate data, coupled with internal replicates designed within the blinded ToxCast chemical library, provided additional data to evaluate interindividual differences between hepatocyte preparations and their potential impact on chemical profiles.Cell morphology and integrity were evaluated using phase-contrast microscopy as an indicator of hepatocyte cell health (Tyson & Green, 1987). Cultures for each treatment group (i.e., media, vehicle [0.2% DMSO], positive control inducers [multiple concentrations], and the ToxCast chemicals [multiple concentrations]) were observed and cell morphology was assessed relative to vehicle control cultures at each harvest time point (0, 6, 24, or 48 h). […] Images were evaluated at the conclusion of the study to assess changes in cell integrity and account for the effects of chemical exposure on uncharacteristic changes in concentration-dependent gene expression profiles. The results from these determinations of apparent cytotoxicity were annotated (yes/no) alongside the corresponding qNPA data for reference.At the conclusion of each treatment period, hepatocyte cultures (96-well) were washed with 1 volume of HBSS, lysed by addition of 25 ul ArrayPlate lysis buffer (HTG, Tucson, AZ), and 70 ul/well of Denaturation Oil, denatured by incubation at 95C for 10 min, and frozen at approximately -70C until analysis by nuclease protection assay (qNPA) (Roberts et al., 2007). For qNPA analysis, cell lysates were thawed at 50C for approximately 30 min, qNPA probes were added, and samples were incubated at 95C for 10 min to begin the detection process by denaturing the target RNA, dissociating the duplexes and secondary structure hybridization. At the conclusion of the hybridization period, S1 nuclease reagent was added to each sample to digest all nonprotected nucleotides at 50C for 60-90 min. […]
# Broad substrate specificity ATP-binding cassette transporter ABCG2 (Homo sapiens), sequence (Q9UNQ0 whole entry, looked up): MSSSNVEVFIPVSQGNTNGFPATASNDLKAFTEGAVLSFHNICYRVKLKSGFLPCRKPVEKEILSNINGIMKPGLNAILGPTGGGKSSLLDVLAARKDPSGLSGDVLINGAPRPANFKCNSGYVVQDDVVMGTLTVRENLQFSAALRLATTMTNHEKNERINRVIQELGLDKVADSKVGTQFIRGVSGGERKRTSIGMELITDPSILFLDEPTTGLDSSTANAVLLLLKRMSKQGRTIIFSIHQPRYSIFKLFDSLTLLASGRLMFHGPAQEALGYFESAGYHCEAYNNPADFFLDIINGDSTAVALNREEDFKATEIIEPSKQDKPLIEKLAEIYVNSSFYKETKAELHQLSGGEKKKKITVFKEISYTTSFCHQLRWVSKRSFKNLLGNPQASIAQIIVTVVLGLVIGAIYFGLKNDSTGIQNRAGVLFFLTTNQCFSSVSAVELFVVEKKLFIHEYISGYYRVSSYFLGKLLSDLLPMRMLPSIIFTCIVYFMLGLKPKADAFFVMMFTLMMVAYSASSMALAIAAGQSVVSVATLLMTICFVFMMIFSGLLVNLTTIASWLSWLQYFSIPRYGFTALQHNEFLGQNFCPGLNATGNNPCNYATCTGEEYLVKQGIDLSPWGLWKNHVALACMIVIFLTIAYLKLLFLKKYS
SMILES,outcome,AC50
COP(=O)(OC)SCn1c(=O)oc2cc(Cl)cnc21,inactive,
CCCCOC(=O)[C@@H](C)Oc1ccc(Oc2ccc(C#N)cc2F)cc1,inactive,
CN(C)C(=O)Nc1cccc(C(F)(F)F)c1,inactive,
CCOP(=S)(OCC)OC(Cl)C(Cl)(Cl)Cl (stereo not given),inactive,
COP(=O)(OC)C(O)C(Cl)(Cl)Cl (stereo not given),inactive,
COc1cc(OC)nc(Sc2cccc(Cl)c2C(=O)O)n1,inactive,
O=c1ccc(=O)[nH][nH]1,inactive,
S=C1NCCN1,inactive,
CC(C)=CC1C(C(=O)OCN2C(=O)C3=C(CCCC3)C2=O)C1(C)C (stereo not given),inactive,
CCOC(=O)CC(SP(=O)(OC)OC)C(=O)OCC (stereo not given),inactive,
CCOP(=S)(OCC)Oc1ccc2c(C)c(Cl)c(=O)oc2c1,inactive,
CC1=NNC(=O)N(/N=C/c2cccnc2)C1,inactive,
CON=C(C(=O)OC)c1ccccc1CON=C(C)c1cccc(C(F)(F)F)c1,inactive,
COP(=O)(NC(C)=O)SC (stereo not given),inactive,
CCCCSP(=O)(SCCCC)SCCCC,,33.5 µM (active)
CN1COCN(Cc2cnc(Cl)s2)C1=N[N+](=O)[O-],inactive,
C[N+]1(C)CCCCC1,inactive,
FC(F)C(F)(F)OCC(Cn1cncn1)c1ccc(Cl)cc1Cl (stereo not given),inactive,
Cc1ccn2nc(S(=O)(=O)Nc3c(F)cccc3F)nc2n1,inactive,
CCCOCC(=Nc1ccc(Cl)cc1C(F)(F)F)n1ccnc1,,20 µM (active)

SMILES,outcome,AC50
N#CSCSC#N,inactive,
CCOP(=O)(OCC)Oc1cc(C)nc(C(C)C)n1,inactive,
CCc1cccc(C)c1N(C(=O)CCl)C(C)COC (stereo not given),inactive,
CC[C@H](C)[C@H]1O[C@]2(C=C[C@@H]1C)C[C@@H]1C[C@@H](C/C=C(\C)[C@@H](O[C@H]3C[C@H](OC)[C@@H](O[C@H]4C[C@H](OC)[C@@H](NC)[C@H](C)O4)[C@H](C)O3)[C@@H](C)/C=C/C=C3\CO[C@@H]4[C@H](O)C(C)=C[C@@H](C(=O)O1)[C@]34O)O2,inactive,
C[Si](Cn1cncn1)(c1ccc(F)cc1)c1ccc(F)cc1,,31.6 µM (active)
CCc1cnc(C2=NC(C)(C(C)C)C(=O)N2)c(C(=O)O)c1 (stereo not given),inactive,
CC(COc1ccc(Oc2ccccc2)cc1)Oc1ccccn1 (stereo not given),inactive,
CC(Oc1cccc(Cl)c1)C(=O)O (stereo not given),inactive,
CCOP(=O)(SC(C)CC)N1CCSC1=O (stereo not given),inactive,
COc1ccc(C(=CC(=O)N2CCOCC2)c2ccc(Cl)cc2)cc1OC,,32 µM (active)
CCCCOC(=O)c1ccccc1C(=O)O,inactive,
CCCCN(CC)c1c([N+](=O)[O-])cc(C(F)(F)F)cc1[N+](=O)[O-],inactive,
CCCSP(=O)(OCC)SCCC,inactive,
CC(C1CC1)C(O)(Cn1cncn1)c1ccc(Cl)cc1 (stereo not given),inactive,
CNC(=O)ON=C(SC)C(=O)N(C)C,inactive,
C#CCC1=C(C)C(OC(=O)C2C(C=C(C)C)C2(C)C)CC1=O (stereo not given),inactive,
C=C(C)[C@H]1Cc2c(ccc3c2O[C@@H]2COc4cc(OC)c(OC)cc4[C@@H]2C3=O)O1,,0.309 µM (active)
CC1(C(=O)Nc2ccc(O)c(Cl)c2Cl)CCCCC1,inactive,
CSC1=N[C@@](C)(c2ccccc2)C(=O)N1Nc1ccccc1,inactive,
CCc1cccc(CC)c1N(COC)C(=O)CCl,inactive,
